By AC50 is commonly meant the concentration at which the activity in the assay is half-maximal.

The values that follow come from PubChem BioAssay (EPA / NIEHS).

Read-out in assay [1]: Interleukin-6 (IL6), IL6 (gene 3569)
Briefly: BSK_CASM3C_IL6: BioMAP Diversity Plus: CASM3C Assay for Interleukin-6 (IL6) Biomarker Activity for (AID 2283040). The note with it: primary human coronary artery smooth muscle cells; actives raise or lower the signal.

Read-out in assay [2]: Tissue plasminogen activator (tPA), PLAT (gene 5327)
Kind of assay: BSK_BE3C_tPA: BioMAP Diversity Plus: BE3C Assay for Tissue plasminogen activator (tPA) Biomarker Activity (AID 2283041).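 On outcome: tPA level quantified by ELISA one day after compound addition.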 The note with it: primary human bronchial epithelial cells; actives raise or lower the signal. Put shortly: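 Gain- or loss-of-signal in tPA, measured by ELISA, derived by bidirectional fitting against DMSO. Cells: human primary bronchial epithelial; read at 24 h after chemical dosing.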

Read-out in assay [3]: Interleukin-8 (IL8), CXCL8 (gene 3576)
Kind of assay: BSK_CASM3C_IL8: BioMAP Diversity Plus: CASM3C Assay for Interleukin-8 (IL8) Biomarker Activity (AID 2283042).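 Further: IL-8 protein level quantified by ELISA.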 The note with it: primary human coronary artery smooth muscle cells; actives raise or lower the signal.

Read-out in assay [4]: Human Leukocyte Antigen - DR isotype (HLADR), HLA-DRA (gene 3122)
Kind of assay: BSK_CASM3C_HLADR: BioMAP Diversity Plus: CASM3C Assay for Human Leukocyte Antigen - DR isotype (HLADR) Biomarker Activity (AID 2283043).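 Further: cell-surface HLA-DR protein level quantified by ELISA.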 The note with it: primary human coronary artery smooth muscle cells; actives raise or lower the signal.

Read-out in assay [5]: Macrophage colony-stimulating factor (MCSF), CSF1 (gene 1435)
Briefly: BSK_CASM3C_MCSF: BioMAP Diversity Plus: CASM3C Assay for Macrophage colony-stimulating factor (MCSF) Biomarker Activity (AID 2283044).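 Further: M-CSF protein amount quantified by ELISA after 24 h exposure.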 The note with it: primary human coronary artery smooth muscle cells; actives raise or lower the signal.

Read-out in assay [6]: Low-density lipoprotein receptor (LDLR), LDLR (gene 3949)
Kind of assay: BSK_CASM3C_LDLR: BioMAP Diversity Plus: CASM3C Assay for Low-density lipoprotein receptor (LDLR) Biomarker Activity (AID 2283045).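 Further: LDLR protein level on the cell surface quantified by ELISA.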 The note with it: primary human coronary artery smooth muscle cells; actives raise or lower the signal.

Read-out in assay [7]: Monocyte Chemoattractant Protein-1 (MCP1), CCL2 (gene 6347)
Briefly: BSK_CASM3C_MCP1: BioMAP Diversity Plus: CASM3C Assay for Monocyte Chemoattractant Protein-1 (MCP1) Biomarker Activity (AID 2283046).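 Further: MCP-1 level quantified by ELISA 24 h after dosing.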 The note with it: primary human coronary artery smooth muscle cells; actives raise or lower the signal.

A short description of assay [8]: BSK_CASM3C_Proliferation: Cell Proliferation Assessment in the BioMAP Diversity Plus: CASM3C Assay (AID 2283047).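 Further: sulforhodamine B total protein stain as relative cell number at 560 nm; sub-confluent cells exposed 48 h before staining; fitted both ways against DMSO so gain or loss of cell number.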 The note with it: primary human coronary artery smooth muscle cells.
Read-out in assay [9]: Monokine induced gamma interferon (MIG), CXCL9 (gene 4283)
Kind of assay: BSK_CASM3C_MIG: BioMAP Diversity Plus: CASM3C Assay for Monokine induced gamma interferon (MIG) Biomarker Activity (AID 2283048).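 Further: MIG protein level measured by ELISA.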 The note with it: primary human coronary artery smooth muscle cells; actives raise or lower the signal.

Read-out in assay [10]: serum amyloid A (SAA), SAA1 (gene 6288)
Kind of assay: BSK_CASM3C_SAA: BioMAP Diversity Plus: CASM3C Assay for serum amyloid A (SAA) Biomarker Activity (AID 2283049).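 Further: SAA protein level quantified by ELISA.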 The note with it: primary human coronary artery smooth muscle cells; actives raise or lower the signal.

Assay [11] is described as follows: BSK_CASM3C_SRB: Viability Assessment in the BioMAP Diversity Plus: CASM3C Assay (AID 2283050).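 Further: cells exposed to compound for 24 h.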 The note with it: primary human coronary artery smooth muscle cells.
Read-out in assay [12]: Thrombomodulin, THBD (gene 7056)
Kind of assay: BSK_CASM3C_Thrombomodulin: BioMAP Diversity Plus: CASM3C Assay for Thrombomodulin Biomarker Activity (AID 2283051).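 Further: thrombomodulin protein level measured by ELISA 24 h after dosing.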 The note with it: primary human coronary artery smooth muscle cells; actives raise or lower the signal.

Read-out in assay [13]: Tissue Factor, F3 (gene 2152)
Briefly: BSK_CASM3C_TissueFactor: BioMAP Diversity Plus: CASM3C Assay for Tissue Factor Biomarker Activity (AID 2283052).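 Further: cell surface tissue factor protein level read by ELISA.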 The note with it: primary human coronary artery smooth muscle cells; actives raise or lower the signal.

Read-out in assay [14]: Urokinase-type plasminogen activator receptor (uPAR), PLAUR (gene 5329)
Briefly: BSK_CASM3C_uPAR: BioMAP Diversity Plus: CASM3C Assay for Urokinase-type plasminogen activator receptor (uPAR) Biomarker Activity (AID 2283054).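 Further: cell-surface uPAR protein level quantified by ELISA.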 The note with it: primary human coronary artery smooth muscle cells; actives raise or lower the signal.

Read-out in assay [15]: Vascular cell adhesion molecule 1 (VCAM1), VCAM1 (gene 7412)
Briefly: BSK_CASM3C_VCAM1: BioMAP Diversity Plus: CASM3C Assay for Vascular cell adhesion molecule 1 (VCAM1) Biomarker Activity (AID 2283055).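 Further: VCAM-1 protein level quantified by ELISA on the cells.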 The note with it: primary human coronary artery smooth muscle cells; actives raise or lower the signal.

Read-out in assay [16]: Epidermal growth factor receptor (EGFR), EGFR (gene 1956)
Briefly: BSK_hDFCGF_EGFR: BioMAP Diversity Plus: hDFCGF Assay for Epidermal growth factor receptor (EGFR) Biomarker Activity (AID 2283057). The note with it: primary human foreskin fibroblasts; actives raise or lower the signal. In short, it runs like this: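 Dosing human primary skin fibroblasts, then measuring surface EGFR by ELISA at 24 h, gives the endpoint; gains and losses relative to DMSO were fitted in both directions.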

Read-out in assay [17]: Interleukin-8 (IL8), CXCL8 (gene 3576)
Kind of assay: BSK_hDFCGF_IL8: BioMAP Diversity Plus: hDFCGF Assay for Interleukin-8 (IL8) Biomarker Activity (AID 2283058). The note with it: primary human foreskin fibroblasts; actives raise or lower the signal. In short, it runs like this:
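Primary human foreskin fibroblasts (hDFCGF system) dosed with chemical; IL-8 measured by ELISA 24 hours later. Bidirectional curve fitting relative to DMSO baseline; cytotoxicity tracked in parallel cultures by SRB total protein staining.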

Assay [18] in a line: BSK_hDFCGF_Proliferation: Cell Proliferation Assessment in the BioMAP Diversity Plus: hDFCGF Assay (AID 2283059).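 Further: curves fitted for both rise and fall of signal versus DMSO baseline.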 The note with it: primary human foreskin fibroblasts. In short, it runs like this:
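Total protein read at 560 nm after 0.1% SRB staining of TCA-fixed human skin fibroblasts, […]. Activity is fitted in both directions relative to DMSO as baseline.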

Read-out in assay [19]: Collagen III, COL3A1 (gene 1281)
Briefly: BSK_hDFCGF_CollagenIII: BioMAP Diversity Plus: hDFCGF Assay for Collagen III Biomarker Activity (AID 2283056). The note with it: primary human foreskin fibroblasts; actives raise or lower the signal. In short, it runs like this: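 Human foreskin fibroblast primary cultures sampled 24 h after dosing; Collagen III quantified by ELISA. Signal fitted bidirectionally against DMSO baseline.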

Read-out in assay [20]: Interferon-gamma inducible Protein 10 (IP10), CXCL10 (gene 3627)
Briefly: BSK_hDFCGF_IP10: BioMAP Diversity Plus: hDFCGF Assay for Interferon-gamma inducible Protein 10 (IP10) Biomarker Activity (AID 2283053). The note with it: primary human foreskin fibroblasts; actives raise or lower the signal. In short, it runs like this: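 Cells: human dermal foreskin fibroblasts. Exposure: 24 h post-dosing. Detection: IP-10 ELISA, with values expressed against DMSO controls and fitted in both directions.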

The structures appear in SMILES notation. Calls of active or inactive are those of the source. How the source made its calls: active means hit-call score of the fitted dose curve at least 0.9, where 1 is the maximum; inactive means score below 0.9.

As for `CC(C)(C)c1ccc(O)cc1`, the outcome in [1], in assay [2], in assay [3], in assay [4], in assay [5] and in assay [6] was inactive. The outcome in assay [7], in assay [8], in assay [9], in [10], in assay [11] and in assay [12] was inactive. The result in [13], in assay [14], in assay [15], in assay [16], in assay [17] and in assay [18] was inactive.
With `O=[N+]([O-])c1ccccc1`, the outcome in assay [1], in assay [2], in assay [3], in [4], in assay [5] and in [6] was inactive. Further, the outcome in assay [7], in assay [8], in [9], in assay [10], in assay [11] and in assay [12] was inactive. Besides, the result in assay [13], in [14], in assay [15], in assay [19], in assay [16] and in assay [17] was inactive. The result in [18] was inactive.
Turning to `CCOP(=S)(Oc1ccc([N+](=O)[O-])cc1)c1ccccc1` (stereo unspecified), the result in assay [1], in assay [3], in [5], in assay [7], in assay [9] and in [10] was inactive. The result in [13], in assay [14], in assay [15], in [16] and in [17] was inactive. Besides, the AC50 is 2.17 µM (active) in [2]; 14.2 µM (active) in assay [4]; 20 µM (active) in assay [6]; 20 µM (active) in assay [8]; 12.9 µM (active) in assay [12]; 20 µM (active) in assay [20]. Moreover, the AC50 in [18] was 6.37 µM (active).
For the molecule `CC(Cl)(Cl)C(=O)O`, the result in assay [1], in assay [2], in [3], in assay [4], in assay [5] and in assay [6] was inactive. In addition, the outcome in assay [7], in assay [8], in assay [9], in assay [10], in [11] and in assay [12] was inactive. In addition, the result in assay [13], in assay [14], in assay [15], in assay [16] and in assay [17] was inactive. Further, the AC50 in [18] was 0.148 µM (active).
With `Nc1ccc(Cl)cc1`, the outcome in [1], in [2], in [3], in [4], in assay [5] and in [6] was inactive. The result in [7], in assay [8], in [9], in assay [10], in assay [11] and in assay [12] was inactive. Besides, the outcome in assay [13], in assay [14], in assay [15], in [16] and in assay [17] was inactive. The AC50 in [18] is 7.71 µM (active).
Take `O=S(=O)(F)C(F)(F)C(F)(F)C(F)(F)C(F)(F)C(F)(F)C(F)(F)C(F)(F)C(F)(F)F`: the outcome in assay [1], in assay [2], in assay [3], in [4], in assay [5] and in assay [6] was inactive. Moreover, the outcome in assay [7], in [8], in assay [9], in [10], in assay [11] and in [12] was inactive. Further, the result in assay [13], in assay [14], in [15], in assay [16], in assay [17] and in [18] was inactive.
Turning to `Cc1cccc(N)c1`, the result in [1], in assay [2], in assay [3], in assay [4], in [5] and in assay [6] was inactive. In addition, the result in assay [7], in assay [8], in [9], in assay [10], in assay [11] and in assay [12] was inactive. The result in assay [13], in assay [14], in assay [15], in [19], in assay [16] and in [17] was inactive. Moreover, the AC50 in assay [18] was 0.148 µM (active).
Turning to `OCC1CO1` (stereo unspecified), the result in assay [1], in assay [2], in assay [3], in [4], in [5] and in assay [6] was inactive. In addition, the outcome in assay [7], in [8], in [9], in [10], in assay [11] and in [12] was inactive. Further, the outcome in assay [13], in [14], in assay [15], in assay [16], in assay [17] and in assay [18] was inactive.
